# Measurements as given in PubChem BioAssay (NCI).
# The panel holds about 83,000 compounds, 20% with a hit somewhere; the sample as a whole holds those more often.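 48-hour exposure, single concentration, 96-well plates; percent growth endpoint where 0 means no net growth. Active: below 10.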 A number with no mark means an inactive call. Activity calls are given as the source filed them.
# Tests used:
# Assay in all cases: NCI-60 one-dose screen, 48 h (100 = growth as untreated, 0 = no growth, -100 = all killed)
# Conditions in all cases: 10 µM
# T-47D breast = test system: T-47D breast
# BT-549 breast = test system: BT-549 breast
# MDA-MB-435 melanoma = test system: MDA-MB-435 melanoma
# SW-620 colon = test system: SW-620 colon
# MCF7 breast = test system: MCF7 breast
# HCT-116 colon = test system: HCT-116 colon
# HCC-2998 colon = test system: HCC-2998 colon
# KM12 colon = test system: KM12 colon
Structure (SMILES),growth (T-47D breast),growth (BT-549 breast),growth (MDA-MB-435 melanoma),growth (SW-620 colon),growth (MCF7 breast),growth (HCT-116 colon),growth (HCC-2998 colon),growth (KM12 colon)
CC1/C=C/C=C/C=C/C=C/C=C/C=C/C=C/C(O[C@@H]2O[C@H](C)[C@H](O)[C@@H](O)[C@@H]2N)CC(O)C(C(=O)O)C(O)CC(=O)CC(O)CC(O)CC(O)CC(=O)CCCC(=O)CC(=O)OC1C(C)CC(C)C(O)CC(=O)c1ccc(N)cc1 (some centres not stated),-87.1% (active),-93% (active),-93% (active),-95.3% (active),-87% (active),-90.7% (active),-98.1% (active),-96% (active)
COc1cc(-c2nn(-c3cccc(NC(=O)CCNc4ccc(N5CCOCC5)cc4)c3)cc2-c2ccncc2)ccc1Cl,15.2%,19.8%,14.3%,18.6%,7.35% (active),5.29% (active),43.3%,20.4%
CN1C(C(=O)Nc2ccccn2)=C(O)c2sc(Cl)cc2S1(=O)=O,92.6%,108%,97.6%,95.8%,96.6%,100%,95.1%,104%
COc1ccc(C2CC(c3cccs3)=NN2c2ccc(S(N)(=O)=O)cc2)cc1 (configuration not stated),85.1%,99.7%,82%,100%,75%,70.7%,92.5%,91.5%
NC1=NC(c2ccccc2)C2=C(N1)/C(=C/c1ccccc1)CCC2 (configuration not stated),93.1%,112%,36.8%,72.8%,38.6%,-53.1% (active),48.5%,47%
COc1cc(C2CC(c3cc(Cl)c(C)cc3O)=NN2c2ccc(S(N)(=O)=O)cc2)cc(OC)c1OC (configuration not stated),-1.47% (active),30.9%,20.9%,18.8%,-15.4% (active),-14.3% (active),-20.6% (active),2.06% (active)
O=C(N/N=C/c1ccc([N+](=O)[O-])cc1)c1ccccc1Nc1cccc(C(F)(F)F)c1,95.1%,77.8%,103%,102%,111%,53.9%,99.5%,141%
COc1ccc(/C=C/C(=O)C(=O)/C=C/c2ccc(OC)c(OC)c2)cc1OC,35.8%,14.8%,12.2%,4.43% (active),4.02% (active),-74.8% (active),21.9%,-4.31% (active)
Cc1ccc(C2=NN(c3ccc(S(C)(=O)=O)cc3)C(=O)CC2)cc1,32.7%,11.3%,-61.2% (active),8.58% (active),16.2%,17.7%,47.2%,35%
O=C1OC(C(Cl)(Cl)Cl)OC1C(Cl)(Cl)Cl (configuration not stated),122%,109%,94.7%,125%,114%,105%,111%,101%
O=C(CCCSc1nc(-c2ccc(Cl)cc2)cc(-c2ccc(Cl)cc2)n1)NO,24.6%,31.9%,24%,23.9%,2.7% (active),11.5%,7.09% (active),26.3%
COc1cc(-c2nn(-c3cccc(NC(=O)NCCNC(=O)c4cccc(C(F)(F)F)c4)c3)cc2-c2ccncc2)ccc1Cl,52.7%,14.2%,-41.6% (active),36.1%,12.7%,24.4%,67.3%,18.9%
Cn1cnc([N+](=O)[O-])c1/C=C1\Oc2ccc(Br)cc2C1=O,98.1%,95.8%,78%,82.6%,47.9%,56.9%,101%,93.9%
COc1cc(C(=O)n2nc(-c3cc(OC)c(OC)c(OC)c3)nc2N)cc(OC)c1OC,77.1%,100%,95.8%,99.9%,88.3%,91.1%,94.9%,102%
O=C1c2ccccc2C(=O)N1CCCCNc1ccccc1,124%,61.7%,118%,105%,111%,97.5%,108%,67%
CC(=O)C1N=NCC1c1ccccc1 (configuration not stated),104%,105%,108%,101%,95.7%,100%,102%,102%
c1ccc(CSc2ncccc2-c2nnc(SCCN3CCOCC3)o2)cc1,101%,112%,114%,107%,94.9%,108%,116%,107%
O=C(O)c1ccc(-n2cc(CNc3ccc(Cl)cc3)c(-c3ccccc3)n2)cc1,89.4%,90.2%,91.9%,92.6%,87.4%,85.9%,113%,87.8%
CC1(C)N=C(N)N=C(N)N1c1cccc(C#N)c1,99.7%,81.6%,36.2%,29.9%,52%,17.1%,58.4%,47.7%
COc1cc2c(Nc3ccc(-c4ccc(N)cc4)cc3)ncnc2c(OC)c1OC,83%,85.5%,7.13% (active),14.4%,36.1%,58.3%,4.99% (active),3.42% (active)
CN(C)CCOc1ccc(-c2nc3sccn3c2-c2ccnc(S(C)(=O)=O)n2)cc1,110%,118%,107%,104%,90.2%,98.1%,111%,113%
CC(C)(C)OC(=O)CC(S(=O)(=O)c1ccccc1)S(=O)(=O)c1ccccc1,67.1%,108%,100%,-63.9% (active),97%,82.5%,106%,99.6%
CC(C)(C)c1ccc(S(=O)(=O)N[C@H]2CC[C@H]3[C@@H]4CCc5cc(OS(=O)(=O)O)ccc5[C@H]4CC[C@]23C)cc1,19.9%,47.5%,49.9%,56.6%,15.3%,26.8%,73.2%,40.9%
CNC(=O)c1c(I)c(NC(C)=O)c(I)c(C(=O)O)c1I,117%,113%,103%,102%,108%,121%,106%,109%
CCn1cc(C(=O)O)c(=O)c2cc(F)c(N3CCNCC3)cc21,124%,110%,107%,103%,107%,115%,110%,103%
COc1ccc(/C=C2/SC(=S)NC2=O)c(OC)c1OC,63.2%,91.1%,78.5%,93.9%,80.4%,85.8%,82.3%,93.3%
Brc1ccc2c(c1)-c1ccccc1C1=NCCN12,-0.518% (active),11%,1.68% (active),-34.3% (active),-5.53% (active),-12.6% (active),13.5%,10.9%
COc1cc(Cc2cc(-c3ccccc3)n[nH]c2=O)cc(OC)c1OC,40.5%,54.1%,11%,33%,34.9%,16.3%,79.1%,48.8%
COc1cc2cc(Oc3ccc(NC(=O)Nc4ccc(Cl)c(C(F)(F)F)c4)cc3)c(C)nc2cc1OC,21.4%,-38.7% (active),-25.7% (active),7.51% (active),2.59% (active),-87.3% (active),-13.1% (active),-16.4% (active)
